# In ChEMBL document CHEMBL3988442, “University of Dundee, Small-Polar-MMV Screening Library” (2021):
# Out of some 48,000 compounds screened, about 13,000 (27%) showed an effect of 50% or more. Some of the results follow.
# Tested on: Wolbachia pipientis
# Experiment: Anti-Wolbachia Cell-Based Screen
# Assay type: functional
# Set-up: scale not given: in the data most compounds retested in dose-response had high values
# Settings: 5 µM
row,Structure (SMILES),Percent Effect [%]
1,CN1CCN(C(=O)c2ccccc2)CC(Cc2cc(N(C)C)ncn2)C1 (stereo not given),80.45
2,Cc1nn(C)cc1-c1ccnc(NCCN)n1,0.4357
3,O=C(CC1CC1)N[C@@H]1CN(C(=O)c2ccoc2)C[C@@H]2CCCO[C@@H]21,95.5
4,CCOC(=O)N(C)C1CCN(Cc2csc(C)n2)CC1,-9.858
5,CC(c1cccc(O)c1)N(C)S(=O)(=O)c1cccnc1 (stereo not given),-4.431
6,O=C([C@@H]1COC[C@H]2CN(CC3CCCC3)C[C@H]21)N1CCOCC1,-6.22
7,Cc1cc(NC(=O)CCN(CC2CCOC2)C2CC2)no1 (stereo not given),14.41
8,CCc1nnc(C2Cc3ccccc3CN2Cc2nc(C3CC3)no2)o1 (stereo not given),-3.635
9,CC(C)c1ncc(CN2C[C@@H](CN3CCC(CO)CC3)[C@@H](CO)C2)cn1,1.413
10,Cn1cc(-c2csc(N3CCCCCC3)n2)cn1,-2.114
11,Cc1cnn(CC2CCCCN2C(=O)c2nccnc2N)c1 (stereo not given),123.3
12,CC1(C)CC(NC(=O)c2cnn(-c3ccccc3F)c2N)CC(C)(C)N1,151.8
13,CCC(CC)C(CNC(=O)Nc1cc(C)nn1C)N1CCOCC1 (stereo not given),-3.913
14,c1ccc(-c2noc(C3CCN(CCCn4cncn4)CC3)n2)cc1,-0.715
15,O=C(Nc1ccc(-c2csnn2)cc1)N1CC[C@H](O)C1,-5.302
16,COCC(=O)N1CCCC(c2cc(C(F)F)n3ncnc3n2)C1.Cl (stereo not given),109.8
17,CCCn1nc(-c2nc(COc3ccccc3)no2)ccc1=O,-3.247
18,Cc1ccc2[nH]c([C@H]3CCN(CC4CCCCC4)C3)nc2c1,2.151
19,Cc1ccc(NCCCNC(=O)NCc2c(C)cc(C)[nH]c2=O)nc1,7.392
20,CCOC(=O)c1cn(CC(O)c2ccccc2OC)nn1 (stereo not given),-11.75
21,COc1cccc(CNc2nnc(C(C)(C)C)o2)c1OC,92.71
22,CC(=O)N1CCO[C@H]2[C@H](OCCCn3cccn3)CC[C@@H]21.O=C(O)C(F)(F)F,121.4
23,Cc1cnn(CC2CCCCN2C(=O)c2sccc2C#N)c1 (stereo not given),-11.17
24,CC(Cn1ccnc1)NS(=O)(=O)Cc1ccc(F)cc1 (stereo not given),-3.68
25,Cc1cn2c(=O)c(-c3ccnc(N[C@@H]4CCOC4)n3)cnc2s1,101
26,CCc1nccn1C1CCCN(C(=O)c2ccc3c(c2)OCCO3)C1 (stereo not given),89.9
27,c1sc(C2CCCC2)nc1CN1CCn2c(nnc2C2CC2)C1,-0.3735
28,CC(=O)NC1CCCN(C(=O)CCc2cccnc2)C1 (stereo not given),16.44
29,CNc1nc2c(c(C(=O)N3CCCC3)n1)CN(Cc1nccn1C)CC2,14.28
30,COc1cccc(CN(C)Cc2nc3c(cnn3C)c(=O)[nH]2)c1OC,14.32
